According to the supplement of paper PMC10849652:
Of roughly 7,900 targets only a part is listed; those with a hit were picked by preference. About 0.6% of all pairs of compound and target were hits. Unmarked numbers belong to inactive results.

What was measured:
Test in all cases: log2 fold change, soluble protein after heating vs DMSO (PISA); higher = thermal stabilisation; K562 cells, 10 uM, 30 min; active = over 0.2 and 3.5 SD of the protein, either way, in both replicates (recomputed)
[1] = compound: CC[C@@H]1C(=O)N(C)c2cnc(Nc3ccc(C(=O)NC4CCN(C)CC4)cc3OC)nc2N1C1CCCC1
Outline: (§1)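 K562 cells at 2×10^6 cells/mL were treated with 10 μM compound for 30 min. Aliquots were heated for 3 min across 48°C-58°C, pooled, and extracted in PBS with 0.5% NP-40 at 4°C; soluble protein was the supernatant after 21,000xg for 90 min. Soluble protein was quantified by TMTpro 16plex LC-MS/MS with channel sums equalised, and reported as log2 fold change in thermal stability against DMSO controls, with values from duplicates.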

[2] = compound: CC[C@@H]1C(=O)N(C)c2cnc(Nc3ccc(C(=O)N[C@H]4CC[C@H](N5CCN(CC6CC6)CC5)CC4)cc3OC)nc2N1C(C)C [volasertib]
Outline: as §1

[3] = compound: CC[C@H](C)N1C=C(C2=C(C=C(C=C21)C3=CN=C(C=C3)N4CCNCC4)C(=O)NCC5=C(C=C(NC5=O)C)C)C
Outline: as §1

[4] = compound: CC[C@H](C)[C@@H](C(=O)N[C@@H]([C@@H](C)O)C(=O)N[C@@H](CC(C)C)C(=O)[C@]1(CO1)C)NC(=O)[C@H]([C@@H](C)CC)N(C)C(=O)C [epoxomicin]
Outline: as §1

[5] = compound: CCn1c(C(=O)N(C2CC2)C2CC2)cc2c3c(ncn3C)c(Nc3cc(C)n(C)n3)nc21
Outline: as §1

[6] = compound: CCn1cc(-c2ccnc3[nH]c(-c4cccc(CN(C)C)c4)cc23)c(-c2ccc(NC(=O)N(C)C)cc2)n1
Outline: as §1

[7] = compound: CN(C)CC(=O)Nc1ccc2[nH]c(=O)c3ccccc3c2c1
Outline: as §1

[8] = compound: CN(CCOC1=CC=C(C=C1)C[C@H]2C(=O)NC(=O)S2)C3=CC=CC=N3 (racemic) [rosiglitazone]
Outline: as §1

[9] = compound: CN1C2=C(C3=C1C(=O)N(N=C3)CC4=CC(=CC=C4)N)SC(=C2)S(=O)C
Outline: as §1

[10] = compound: CN1CCC(CNc2ccc3ncc(-c4cccc(OC(F)(F)F)c4)n3n2)CC1
Outline: as §1

UniProt Q32MZ4, sequence (Q32MZ4 whole entry, looked up): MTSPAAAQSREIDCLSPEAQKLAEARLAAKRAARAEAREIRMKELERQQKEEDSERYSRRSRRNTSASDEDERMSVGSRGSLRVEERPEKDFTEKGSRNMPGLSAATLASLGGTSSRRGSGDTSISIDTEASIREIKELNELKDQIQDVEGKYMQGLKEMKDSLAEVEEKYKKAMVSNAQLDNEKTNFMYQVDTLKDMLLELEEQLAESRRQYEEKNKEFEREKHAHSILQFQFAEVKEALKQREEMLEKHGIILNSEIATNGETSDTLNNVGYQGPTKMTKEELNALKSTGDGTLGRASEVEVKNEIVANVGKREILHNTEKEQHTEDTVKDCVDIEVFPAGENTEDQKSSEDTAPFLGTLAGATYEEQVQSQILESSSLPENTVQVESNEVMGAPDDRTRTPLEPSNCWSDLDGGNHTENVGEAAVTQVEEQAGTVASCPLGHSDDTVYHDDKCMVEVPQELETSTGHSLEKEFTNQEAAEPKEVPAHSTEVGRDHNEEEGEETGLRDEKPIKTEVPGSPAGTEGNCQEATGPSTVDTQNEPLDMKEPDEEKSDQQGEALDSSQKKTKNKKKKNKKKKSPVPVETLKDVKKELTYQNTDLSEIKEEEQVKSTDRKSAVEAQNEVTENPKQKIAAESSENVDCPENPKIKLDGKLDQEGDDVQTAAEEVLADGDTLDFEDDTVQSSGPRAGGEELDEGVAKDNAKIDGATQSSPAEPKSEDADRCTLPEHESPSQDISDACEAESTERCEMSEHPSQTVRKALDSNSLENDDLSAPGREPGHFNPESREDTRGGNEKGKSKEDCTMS
UniProt Q03252, sequence (Q03252 whole entry, looked up): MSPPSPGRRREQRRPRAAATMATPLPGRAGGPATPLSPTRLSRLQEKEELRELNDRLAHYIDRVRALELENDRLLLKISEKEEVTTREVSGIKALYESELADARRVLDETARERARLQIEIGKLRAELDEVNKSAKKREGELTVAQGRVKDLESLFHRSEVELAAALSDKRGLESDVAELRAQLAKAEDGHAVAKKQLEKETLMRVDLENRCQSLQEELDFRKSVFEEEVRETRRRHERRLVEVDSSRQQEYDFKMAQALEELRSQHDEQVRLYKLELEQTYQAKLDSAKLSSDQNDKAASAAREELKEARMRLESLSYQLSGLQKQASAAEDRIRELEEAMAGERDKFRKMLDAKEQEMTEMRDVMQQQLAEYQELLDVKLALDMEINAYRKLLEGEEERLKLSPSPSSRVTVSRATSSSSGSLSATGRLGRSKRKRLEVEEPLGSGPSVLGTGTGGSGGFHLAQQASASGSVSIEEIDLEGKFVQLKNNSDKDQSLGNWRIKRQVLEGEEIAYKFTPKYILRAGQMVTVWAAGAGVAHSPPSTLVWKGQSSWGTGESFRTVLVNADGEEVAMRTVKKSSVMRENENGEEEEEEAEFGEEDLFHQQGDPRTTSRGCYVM
UniProt Q9H6V9, sequence (Q9H6V9 whole entry, looked up): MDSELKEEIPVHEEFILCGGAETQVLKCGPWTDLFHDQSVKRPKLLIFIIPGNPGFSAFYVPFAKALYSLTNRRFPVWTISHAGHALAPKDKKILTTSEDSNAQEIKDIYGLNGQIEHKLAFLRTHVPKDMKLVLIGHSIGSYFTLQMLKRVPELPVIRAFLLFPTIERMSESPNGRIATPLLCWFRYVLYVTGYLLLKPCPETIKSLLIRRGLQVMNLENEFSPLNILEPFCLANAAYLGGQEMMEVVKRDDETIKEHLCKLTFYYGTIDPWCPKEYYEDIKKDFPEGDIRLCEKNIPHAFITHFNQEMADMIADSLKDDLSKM
UniProt Q9UPY8, sequence (Q9UPY8 whole entry, looked up): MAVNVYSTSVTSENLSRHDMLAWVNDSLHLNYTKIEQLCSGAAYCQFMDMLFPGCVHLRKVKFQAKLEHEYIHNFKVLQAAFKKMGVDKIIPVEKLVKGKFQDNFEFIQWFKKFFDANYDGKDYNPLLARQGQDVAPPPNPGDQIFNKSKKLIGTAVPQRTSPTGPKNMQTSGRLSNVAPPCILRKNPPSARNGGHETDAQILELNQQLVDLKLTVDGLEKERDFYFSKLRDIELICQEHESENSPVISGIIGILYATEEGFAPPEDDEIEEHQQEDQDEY
UniProt P33947, sequence (P33947 whole entry, looked up): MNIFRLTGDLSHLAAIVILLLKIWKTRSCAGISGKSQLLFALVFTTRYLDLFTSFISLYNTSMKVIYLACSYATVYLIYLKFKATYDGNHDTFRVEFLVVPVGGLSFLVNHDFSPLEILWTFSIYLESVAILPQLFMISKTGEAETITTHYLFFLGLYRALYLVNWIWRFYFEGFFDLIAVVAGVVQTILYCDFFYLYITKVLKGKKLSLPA
UniProt Q8TBB5, sequence (Q8TBB5 whole entry, looked up): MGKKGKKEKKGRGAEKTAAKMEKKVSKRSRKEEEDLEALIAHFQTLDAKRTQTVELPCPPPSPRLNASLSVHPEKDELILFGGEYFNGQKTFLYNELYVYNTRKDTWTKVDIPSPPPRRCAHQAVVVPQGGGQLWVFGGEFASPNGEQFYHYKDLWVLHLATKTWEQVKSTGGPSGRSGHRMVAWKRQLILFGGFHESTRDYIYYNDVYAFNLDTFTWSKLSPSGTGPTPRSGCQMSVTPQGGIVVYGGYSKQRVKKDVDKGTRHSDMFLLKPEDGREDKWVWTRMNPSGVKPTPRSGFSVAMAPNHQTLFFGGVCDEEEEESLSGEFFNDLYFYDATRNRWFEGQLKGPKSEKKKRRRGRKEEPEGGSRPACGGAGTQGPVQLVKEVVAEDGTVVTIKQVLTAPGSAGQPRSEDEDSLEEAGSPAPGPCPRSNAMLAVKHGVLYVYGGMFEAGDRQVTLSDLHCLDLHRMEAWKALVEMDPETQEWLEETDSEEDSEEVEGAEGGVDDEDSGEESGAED
UniProt Q8IVT5, sequence (Q8IVT5 whole entry, looked up): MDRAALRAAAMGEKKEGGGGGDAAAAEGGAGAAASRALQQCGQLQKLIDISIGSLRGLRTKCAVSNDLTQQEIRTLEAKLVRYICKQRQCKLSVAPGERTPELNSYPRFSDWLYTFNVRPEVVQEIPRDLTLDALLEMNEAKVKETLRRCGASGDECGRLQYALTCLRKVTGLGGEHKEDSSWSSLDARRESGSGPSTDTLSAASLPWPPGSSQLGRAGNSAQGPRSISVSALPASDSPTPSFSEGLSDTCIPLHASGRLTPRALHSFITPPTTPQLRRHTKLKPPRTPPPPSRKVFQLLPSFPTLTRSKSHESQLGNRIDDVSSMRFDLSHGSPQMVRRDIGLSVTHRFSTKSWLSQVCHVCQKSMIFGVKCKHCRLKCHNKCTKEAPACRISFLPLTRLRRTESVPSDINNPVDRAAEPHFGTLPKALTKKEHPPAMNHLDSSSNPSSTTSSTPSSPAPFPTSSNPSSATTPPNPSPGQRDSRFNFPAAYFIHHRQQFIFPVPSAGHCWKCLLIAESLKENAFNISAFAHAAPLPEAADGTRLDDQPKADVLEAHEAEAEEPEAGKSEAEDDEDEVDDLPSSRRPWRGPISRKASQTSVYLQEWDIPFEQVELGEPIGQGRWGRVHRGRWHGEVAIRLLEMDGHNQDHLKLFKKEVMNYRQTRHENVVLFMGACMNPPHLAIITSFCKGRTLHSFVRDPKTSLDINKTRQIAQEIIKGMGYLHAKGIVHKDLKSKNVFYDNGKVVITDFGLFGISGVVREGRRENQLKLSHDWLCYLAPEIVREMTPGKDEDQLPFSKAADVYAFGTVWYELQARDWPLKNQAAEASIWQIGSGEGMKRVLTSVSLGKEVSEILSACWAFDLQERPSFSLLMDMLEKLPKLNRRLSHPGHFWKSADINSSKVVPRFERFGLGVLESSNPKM
UniProt Q5XKP0, sequence (Q5XKP0 whole entry, looked up): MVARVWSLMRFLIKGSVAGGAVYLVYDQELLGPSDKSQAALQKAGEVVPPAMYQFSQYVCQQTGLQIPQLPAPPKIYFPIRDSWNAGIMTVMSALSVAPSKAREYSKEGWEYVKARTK
UniProt Q86WA8, sequence (Q86WA8 whole entry, looked up): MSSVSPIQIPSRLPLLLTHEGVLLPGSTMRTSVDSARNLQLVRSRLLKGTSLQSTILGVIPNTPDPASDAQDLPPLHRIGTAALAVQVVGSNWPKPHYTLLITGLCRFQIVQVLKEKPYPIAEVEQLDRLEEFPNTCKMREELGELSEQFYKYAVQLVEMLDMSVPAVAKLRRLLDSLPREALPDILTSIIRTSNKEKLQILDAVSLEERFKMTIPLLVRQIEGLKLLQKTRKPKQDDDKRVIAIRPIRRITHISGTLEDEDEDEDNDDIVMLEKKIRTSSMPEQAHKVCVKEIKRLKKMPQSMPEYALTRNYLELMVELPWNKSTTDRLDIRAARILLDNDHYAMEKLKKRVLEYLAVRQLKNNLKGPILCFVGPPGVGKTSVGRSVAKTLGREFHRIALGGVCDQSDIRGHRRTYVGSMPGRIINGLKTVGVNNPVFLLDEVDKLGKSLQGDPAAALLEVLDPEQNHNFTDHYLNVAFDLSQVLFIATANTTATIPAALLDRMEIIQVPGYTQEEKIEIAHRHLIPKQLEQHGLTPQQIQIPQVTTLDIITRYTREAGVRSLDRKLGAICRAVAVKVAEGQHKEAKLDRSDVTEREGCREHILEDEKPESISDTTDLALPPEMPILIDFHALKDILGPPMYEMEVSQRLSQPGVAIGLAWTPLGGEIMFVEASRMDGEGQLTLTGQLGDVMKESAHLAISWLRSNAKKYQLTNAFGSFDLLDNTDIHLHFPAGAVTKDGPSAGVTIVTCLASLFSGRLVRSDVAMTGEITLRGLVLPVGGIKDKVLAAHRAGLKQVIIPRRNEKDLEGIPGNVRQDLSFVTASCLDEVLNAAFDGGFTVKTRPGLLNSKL
UniProt P01116, sequence (P01116 whole entry, looked up): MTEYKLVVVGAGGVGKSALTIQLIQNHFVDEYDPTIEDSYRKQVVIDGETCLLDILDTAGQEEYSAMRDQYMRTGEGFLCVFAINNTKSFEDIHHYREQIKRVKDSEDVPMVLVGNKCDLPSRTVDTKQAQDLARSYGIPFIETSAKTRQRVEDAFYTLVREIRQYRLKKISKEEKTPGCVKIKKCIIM

Target	log2 fold change [1]	log2 fold change [2]	log2 fold change [3]	log2 fold change [4]	log2 fold change [5]	log2 fold change [6]	log2 fold change [7]	log2 fold change [8]	log2 fold change [9]	log2 fold change [10]
KDM1A isoform 2 (UniProt O60341)	0.135	-0.028	0.06	0.101	-0.053	-0.111	0.006	0.099	-0.001	-0.091
IKZF1 (UniProt Q13422)	0.079	-0.067	0.053	-0.052	0.018	-0.048	0.024	0.008	0.051	-0.239
LTV1 (UniProt Q96GA3)	0.09	0.004	0.06	-0.109	0.021	0.023	-0.049	-0.032	0.189	0.104
MICOS13 (UniProt Q5XKP0)	-0.132	-0.181	0.025	0.023	-0.023	-0.043	0.026	0.011	-0.044	-0.579 (active)
KSR1 (UniProt Q8IVT5)	-0.11	-0.182	0.179	0.047	0.002	0.178	0.009	0.058	-0.05	-0.878 (active)
LMNB2 (UniProt Q03252)	0.027	-0.077	0.024	0.028	-0.061	0.043	-0.033	-0.005	-0.01	0.014
ITPRIP (UniProt Q8IWB1)	-0.037	-0.148	-0.012	-0.019	-0.016	0.031	0	0.044	-0.111	-0.017
MIER1 isoform 12 (UniProt Q8N108)	-0.032	-0.102	0.066	0.02	-0.039	-0.095	-0.033	-0.027	-0.077	-0.107
KLHDC4 (UniProt Q8TBB5)	0.091	-0.342	0.012	-0.026	0.036	-0.064	0.065	-0.012	0.075	0.158
LARP1 (UniProt Q6PKG0)	0.098	0.071	0.047	-0.034	0.061	0.016	-0.054	0.014	0.131	0.025
MED1 (UniProt Q15648)	0.073	0.077	0.076	-0.051	-0.001	-0.04	-0.054	0.001	0.024	-0.025
MDN1 (UniProt Q9NU22)	-0.109	-0.334 (active)	0.093	0.006	-0.119	-0.076	0.031	0.08	-0.027	-0.287 (active)
MAGEA9 (UniProt P43362)	-0.11	-0.39 (active)	-0.057	-0.044	-0.05	-0.088	0.044	0.038	-0.084	-0.116
MAPKAPK5 (UniProt Q8IW41)	0.009	-0.007	-0.023	0.045	-0.092	-0.132	-0.123	-0.046	-0.112	-0.033
MCU (UniProt Q8NE86)	-0.147	-0.249 (active)	0.014	0.075	-0.082	-0.048	0.011	0.034	-0.045	-0.23 (active)
MAPRE3 (UniProt Q9UPY8)	-0.105	-0.226	0.101	0.01	0.009	-0.041	-0.009	0.051	-0.068	-0.061
MAP4 (UniProt P27816)	0.011	0.049	-0.041	-0.003	0.018	-0.002	-0.03	-0.021	-0.004	0.037
LDAH isoform 2 (UniProt Q9H6V9)	-0.062	-0.374 (active)	0.007	-0.052	-0.011	-0.148	0.049	-0.031	-0.137	-0.688 (active)
LONP2 (UniProt Q86WA8)	0.141	0.16	0.063	0.336	-0.032	0.034	-0.106	0.05	0.054	0.17
LMNA (UniProt P02545)	0.008	-0.15	0.01	-0.014	-0.022	0.057	0.009	-0.025	-0.006	0
KDELR2 (UniProt P33947)	0.033	-0.18	-0.089	-0.02	-0.031	-0.016	-0.125	0.017	-0.063	0.255
IPO7 (UniProt O95373)	-0.248 (active)	-0.542 (active)	0.067	-0.007	0.008	-0.038	0.051	0.067	-0.011	-0.248 (active)
KDM5D isoform 3 (UniProt Q9BY66)	-0.305	-0.404	0.032	0.163	-0.01	0.034	0.223	0.108	-0.14	-0.059
KRAS isoform 2 (UniProt P01116)	0.08	0.026	-0.047	0.027	-0.007	-0.073	0	0.038	0.062	0.141
KNTC1 (UniProt P50748)	-0.255	-0.504 (active)	0.022	0.016	-0.015	-0.007	0.037	0.044	0.027	-0.219
LYPLA2 (UniProt O95372)	0.049	-0.033	0.018	0.521 (active)	0.025	-0.05	0.108	-0.021	-0.053	0.098
LRRFIP1 (UniProt Q32MZ4)	0.06	0.099	-0.075	-0.019	0.019	0.028	-0.004	-0.007	0.011	0.013
KIF11 (UniProt P52732)	0.016	-0.42	0.081	-0.032	-0.076	0.023	0.041	0.031	0.182	0.022
MAGEC2 (UniProt Q9UBF1)	-0.017	-0.146	0.028	-0.062	0.038	-0.048	-0.007	0.011	-0.063	0
JMJD6 isoform 3 (UniProt Q6NYC1)	-0.044	-0.306 (active)	-0.012	-0.015	-0.037	-0.009	-0.006	0.031	0.006	-0.09
